Test results as given in the supplement of paper PMC11732987, “Enantioselective OTUD7B fragment discovery through chemoproteomics screening and high-throughput optimisation” (Communications Chemistry, 2025).

How the values were obtained:
Assay in all cases: log2 ratio of Biotin-Ahx-Ub-VS probe labelling (fragment/DMSO); higher = less target engagement (more negative = stronger competition), active = hit call of the paper (q ≤ 0.05, log2 ratio ≤ -1)
Conditions in all cases: compound concentration: 200 uM; treatment time: 3 h
USP9X = USP9X (UniProt Q93008)
Chain of USP9X (Q93008 whole entry, the tested form may be a part): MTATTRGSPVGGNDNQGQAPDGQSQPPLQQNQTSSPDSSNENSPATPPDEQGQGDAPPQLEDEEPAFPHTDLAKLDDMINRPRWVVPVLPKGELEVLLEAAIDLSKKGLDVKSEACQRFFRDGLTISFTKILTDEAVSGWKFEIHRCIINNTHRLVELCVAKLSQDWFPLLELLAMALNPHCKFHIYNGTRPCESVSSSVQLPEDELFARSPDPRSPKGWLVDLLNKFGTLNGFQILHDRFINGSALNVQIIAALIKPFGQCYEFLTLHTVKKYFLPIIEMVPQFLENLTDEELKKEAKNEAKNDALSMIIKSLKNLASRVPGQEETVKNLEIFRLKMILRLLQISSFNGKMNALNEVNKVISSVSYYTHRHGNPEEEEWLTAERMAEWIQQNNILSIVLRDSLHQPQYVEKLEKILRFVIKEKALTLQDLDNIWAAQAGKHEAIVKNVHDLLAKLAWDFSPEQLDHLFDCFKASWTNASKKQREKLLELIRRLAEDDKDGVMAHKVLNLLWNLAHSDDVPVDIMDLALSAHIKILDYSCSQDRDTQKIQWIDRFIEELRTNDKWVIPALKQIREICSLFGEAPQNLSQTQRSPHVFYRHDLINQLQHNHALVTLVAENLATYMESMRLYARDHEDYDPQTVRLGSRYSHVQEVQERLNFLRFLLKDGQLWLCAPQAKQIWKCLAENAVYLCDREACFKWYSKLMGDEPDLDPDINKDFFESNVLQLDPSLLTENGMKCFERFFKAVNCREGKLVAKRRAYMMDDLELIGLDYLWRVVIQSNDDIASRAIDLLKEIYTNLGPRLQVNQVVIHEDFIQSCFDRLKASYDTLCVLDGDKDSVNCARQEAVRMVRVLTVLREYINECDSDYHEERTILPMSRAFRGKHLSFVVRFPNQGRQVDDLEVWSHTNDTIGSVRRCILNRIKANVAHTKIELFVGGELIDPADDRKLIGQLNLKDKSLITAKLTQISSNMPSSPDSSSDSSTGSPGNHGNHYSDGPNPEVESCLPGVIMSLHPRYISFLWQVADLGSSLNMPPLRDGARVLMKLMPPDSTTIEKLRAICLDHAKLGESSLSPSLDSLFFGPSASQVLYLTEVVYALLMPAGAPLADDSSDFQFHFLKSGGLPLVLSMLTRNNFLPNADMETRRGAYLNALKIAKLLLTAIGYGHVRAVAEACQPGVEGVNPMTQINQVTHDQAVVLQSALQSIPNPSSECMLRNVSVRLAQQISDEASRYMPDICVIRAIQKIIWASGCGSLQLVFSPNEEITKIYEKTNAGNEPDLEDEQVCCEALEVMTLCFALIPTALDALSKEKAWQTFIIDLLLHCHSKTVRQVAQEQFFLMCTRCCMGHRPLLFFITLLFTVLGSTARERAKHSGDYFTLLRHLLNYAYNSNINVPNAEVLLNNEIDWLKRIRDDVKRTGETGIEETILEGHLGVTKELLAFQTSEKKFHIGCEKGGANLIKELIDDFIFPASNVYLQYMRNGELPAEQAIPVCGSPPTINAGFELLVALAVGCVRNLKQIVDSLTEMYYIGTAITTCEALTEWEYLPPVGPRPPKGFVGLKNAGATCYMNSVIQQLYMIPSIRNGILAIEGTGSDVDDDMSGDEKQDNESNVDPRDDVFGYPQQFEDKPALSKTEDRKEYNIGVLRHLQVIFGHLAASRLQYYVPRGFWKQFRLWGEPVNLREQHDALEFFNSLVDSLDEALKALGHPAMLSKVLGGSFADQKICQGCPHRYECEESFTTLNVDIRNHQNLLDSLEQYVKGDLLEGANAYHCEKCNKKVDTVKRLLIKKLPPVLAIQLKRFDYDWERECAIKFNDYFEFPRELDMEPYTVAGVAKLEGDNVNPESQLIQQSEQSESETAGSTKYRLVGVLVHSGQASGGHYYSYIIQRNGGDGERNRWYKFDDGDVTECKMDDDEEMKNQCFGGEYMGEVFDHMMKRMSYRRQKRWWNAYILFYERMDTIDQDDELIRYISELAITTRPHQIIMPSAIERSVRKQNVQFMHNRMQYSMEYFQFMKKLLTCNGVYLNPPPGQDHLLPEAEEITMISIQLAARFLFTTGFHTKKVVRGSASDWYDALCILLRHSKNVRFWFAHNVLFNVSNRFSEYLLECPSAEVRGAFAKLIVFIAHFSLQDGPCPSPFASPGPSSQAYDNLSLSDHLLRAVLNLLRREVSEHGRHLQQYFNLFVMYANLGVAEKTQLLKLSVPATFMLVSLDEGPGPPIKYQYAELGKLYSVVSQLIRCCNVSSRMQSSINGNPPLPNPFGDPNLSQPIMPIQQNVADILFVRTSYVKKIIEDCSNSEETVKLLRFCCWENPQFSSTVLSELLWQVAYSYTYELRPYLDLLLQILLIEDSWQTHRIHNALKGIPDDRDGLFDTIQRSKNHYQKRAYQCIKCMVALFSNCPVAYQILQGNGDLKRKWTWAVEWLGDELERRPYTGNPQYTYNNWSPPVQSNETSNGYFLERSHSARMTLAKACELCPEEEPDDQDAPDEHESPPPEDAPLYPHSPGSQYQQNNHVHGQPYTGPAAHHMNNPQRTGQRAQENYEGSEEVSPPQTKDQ
Procedure, shortened: (§1)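 HEK293T lysate (495 µg per sample, in Tris/CHAPS/IGEPAL buffer with protease inhibitors) was exposed in triplicate for 3 h to fragment at 200 µM or to vehicle, then to Biotin-Ahx-Ub-VS at 0.5 µM final for 1 h. Labelled DUBs were enriched on NeutrAvidin, digested with LysC and trypsin, and analysed by diaPASEF LC-MS/MS. Spectronaut label-free quantities were normalised to the global median, and values are average log2 ratios of fragment over vehicle from an unpaired t-test. Only proteins with ≥2 unique peptides were used.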

UniProt O00487 = target: UniProt O00487
Chain of UniProt O00487 (O00487 whole entry): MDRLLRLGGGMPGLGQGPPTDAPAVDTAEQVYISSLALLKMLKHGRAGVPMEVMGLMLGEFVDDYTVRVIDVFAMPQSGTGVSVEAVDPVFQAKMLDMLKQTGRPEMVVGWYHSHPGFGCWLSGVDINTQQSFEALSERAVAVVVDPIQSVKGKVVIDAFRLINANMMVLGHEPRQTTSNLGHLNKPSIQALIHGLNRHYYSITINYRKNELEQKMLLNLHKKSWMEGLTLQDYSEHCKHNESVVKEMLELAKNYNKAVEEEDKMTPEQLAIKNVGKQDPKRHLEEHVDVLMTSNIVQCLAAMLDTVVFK
Procedure, shortened: as §1

UniProt O00507 = target: UniProt O00507
Procedure, shortened: as §1

UniProt P51784 = target: UniProt P51784
Chain of UniProt P51784 (P51784 whole entry): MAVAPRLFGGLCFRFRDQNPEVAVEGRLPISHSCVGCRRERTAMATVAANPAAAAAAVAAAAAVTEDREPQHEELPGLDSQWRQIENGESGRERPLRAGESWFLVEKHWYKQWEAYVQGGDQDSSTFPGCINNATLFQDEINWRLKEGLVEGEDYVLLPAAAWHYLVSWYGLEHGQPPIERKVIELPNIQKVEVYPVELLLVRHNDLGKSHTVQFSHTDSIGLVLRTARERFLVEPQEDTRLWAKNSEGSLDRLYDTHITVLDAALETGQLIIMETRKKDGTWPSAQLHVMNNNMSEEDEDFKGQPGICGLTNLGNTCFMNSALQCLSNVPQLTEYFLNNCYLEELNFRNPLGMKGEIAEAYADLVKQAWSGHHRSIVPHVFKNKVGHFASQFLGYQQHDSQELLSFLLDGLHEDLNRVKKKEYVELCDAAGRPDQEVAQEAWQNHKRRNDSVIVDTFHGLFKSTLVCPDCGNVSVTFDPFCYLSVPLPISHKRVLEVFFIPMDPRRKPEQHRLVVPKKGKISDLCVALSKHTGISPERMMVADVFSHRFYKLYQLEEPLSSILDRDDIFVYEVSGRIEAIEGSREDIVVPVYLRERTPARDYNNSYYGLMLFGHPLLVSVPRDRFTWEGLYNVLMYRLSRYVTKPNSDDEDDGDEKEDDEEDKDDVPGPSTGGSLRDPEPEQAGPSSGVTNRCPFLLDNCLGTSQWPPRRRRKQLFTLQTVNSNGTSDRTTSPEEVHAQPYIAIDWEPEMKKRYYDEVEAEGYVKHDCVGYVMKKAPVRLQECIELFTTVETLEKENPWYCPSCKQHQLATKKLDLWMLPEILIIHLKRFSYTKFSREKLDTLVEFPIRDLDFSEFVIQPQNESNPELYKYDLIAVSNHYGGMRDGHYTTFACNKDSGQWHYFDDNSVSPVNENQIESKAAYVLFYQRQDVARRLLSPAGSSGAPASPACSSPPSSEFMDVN
Procedure, shortened: as §1

UniProt Q5T2D3 = target: T1, UniProt Q5T2D3
T1 sequence (whole entry): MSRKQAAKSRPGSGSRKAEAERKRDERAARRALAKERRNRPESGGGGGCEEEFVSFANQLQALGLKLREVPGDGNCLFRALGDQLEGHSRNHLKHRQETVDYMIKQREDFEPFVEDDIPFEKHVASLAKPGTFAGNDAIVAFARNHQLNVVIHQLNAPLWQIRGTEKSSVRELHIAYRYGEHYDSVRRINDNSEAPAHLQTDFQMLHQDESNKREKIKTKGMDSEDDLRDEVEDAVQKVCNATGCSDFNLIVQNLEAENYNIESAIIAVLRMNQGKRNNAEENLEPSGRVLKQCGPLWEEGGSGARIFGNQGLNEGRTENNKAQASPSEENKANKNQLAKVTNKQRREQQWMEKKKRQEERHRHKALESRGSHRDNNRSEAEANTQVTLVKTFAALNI
Procedure, shortened: as §1

UniProt Q8TE49 = target: T2, UniProt Q8TE49
T2 sequence (whole entry): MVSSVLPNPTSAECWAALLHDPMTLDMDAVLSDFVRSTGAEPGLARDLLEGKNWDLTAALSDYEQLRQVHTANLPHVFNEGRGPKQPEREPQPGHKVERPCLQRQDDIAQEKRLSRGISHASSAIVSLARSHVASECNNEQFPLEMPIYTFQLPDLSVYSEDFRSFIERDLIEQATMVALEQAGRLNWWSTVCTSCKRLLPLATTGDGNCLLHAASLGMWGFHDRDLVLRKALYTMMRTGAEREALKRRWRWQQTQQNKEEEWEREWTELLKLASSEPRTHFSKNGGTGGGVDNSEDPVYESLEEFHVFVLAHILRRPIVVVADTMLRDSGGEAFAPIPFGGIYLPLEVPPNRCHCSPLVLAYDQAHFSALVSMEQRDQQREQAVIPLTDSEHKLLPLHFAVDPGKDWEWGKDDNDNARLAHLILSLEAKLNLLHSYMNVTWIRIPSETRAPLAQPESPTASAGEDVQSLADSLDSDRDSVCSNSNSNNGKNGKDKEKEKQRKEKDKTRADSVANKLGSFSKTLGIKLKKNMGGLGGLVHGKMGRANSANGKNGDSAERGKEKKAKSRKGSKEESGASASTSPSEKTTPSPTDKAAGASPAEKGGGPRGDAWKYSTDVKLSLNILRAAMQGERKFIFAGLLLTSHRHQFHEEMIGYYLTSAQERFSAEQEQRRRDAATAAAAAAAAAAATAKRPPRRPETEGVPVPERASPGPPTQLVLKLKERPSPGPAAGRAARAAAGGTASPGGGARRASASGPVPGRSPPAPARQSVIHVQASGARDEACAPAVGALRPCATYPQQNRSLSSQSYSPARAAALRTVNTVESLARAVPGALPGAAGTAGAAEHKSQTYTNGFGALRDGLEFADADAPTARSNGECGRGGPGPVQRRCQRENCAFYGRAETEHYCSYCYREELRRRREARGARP
Procedure, shortened: as §1

UniProt Q9P2H5 = target: T3, UniProt Q9P2H5
T3 sequence (whole entry): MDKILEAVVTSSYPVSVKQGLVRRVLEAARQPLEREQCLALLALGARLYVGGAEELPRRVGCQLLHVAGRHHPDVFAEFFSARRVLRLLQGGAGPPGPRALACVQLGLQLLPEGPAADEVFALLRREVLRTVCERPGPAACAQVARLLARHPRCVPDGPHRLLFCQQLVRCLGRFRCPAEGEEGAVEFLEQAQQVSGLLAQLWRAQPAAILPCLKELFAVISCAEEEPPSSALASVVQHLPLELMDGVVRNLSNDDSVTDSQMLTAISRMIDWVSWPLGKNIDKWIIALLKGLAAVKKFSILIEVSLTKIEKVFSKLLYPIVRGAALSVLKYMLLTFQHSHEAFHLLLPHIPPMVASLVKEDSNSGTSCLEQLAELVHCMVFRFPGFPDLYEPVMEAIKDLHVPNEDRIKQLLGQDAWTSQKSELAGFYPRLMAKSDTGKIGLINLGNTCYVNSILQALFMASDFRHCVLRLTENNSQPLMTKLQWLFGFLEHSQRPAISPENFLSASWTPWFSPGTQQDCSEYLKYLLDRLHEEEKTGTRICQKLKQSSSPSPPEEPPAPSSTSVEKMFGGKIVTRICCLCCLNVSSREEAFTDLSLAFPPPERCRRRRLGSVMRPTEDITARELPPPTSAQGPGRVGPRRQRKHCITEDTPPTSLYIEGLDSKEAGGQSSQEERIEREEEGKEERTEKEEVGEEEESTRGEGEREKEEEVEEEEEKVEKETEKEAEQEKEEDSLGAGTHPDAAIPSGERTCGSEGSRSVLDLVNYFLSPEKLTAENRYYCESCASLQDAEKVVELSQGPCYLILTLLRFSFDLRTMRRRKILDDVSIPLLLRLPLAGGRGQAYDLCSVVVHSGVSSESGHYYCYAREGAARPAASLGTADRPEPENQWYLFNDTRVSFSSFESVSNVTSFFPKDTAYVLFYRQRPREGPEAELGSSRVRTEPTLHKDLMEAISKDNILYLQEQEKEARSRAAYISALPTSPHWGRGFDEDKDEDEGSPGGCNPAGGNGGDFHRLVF
Procedure, shortened: as §1

UniProt Q9UGI0 = target: T4, UniProt Q9UGI0
T4 sequence (whole entry): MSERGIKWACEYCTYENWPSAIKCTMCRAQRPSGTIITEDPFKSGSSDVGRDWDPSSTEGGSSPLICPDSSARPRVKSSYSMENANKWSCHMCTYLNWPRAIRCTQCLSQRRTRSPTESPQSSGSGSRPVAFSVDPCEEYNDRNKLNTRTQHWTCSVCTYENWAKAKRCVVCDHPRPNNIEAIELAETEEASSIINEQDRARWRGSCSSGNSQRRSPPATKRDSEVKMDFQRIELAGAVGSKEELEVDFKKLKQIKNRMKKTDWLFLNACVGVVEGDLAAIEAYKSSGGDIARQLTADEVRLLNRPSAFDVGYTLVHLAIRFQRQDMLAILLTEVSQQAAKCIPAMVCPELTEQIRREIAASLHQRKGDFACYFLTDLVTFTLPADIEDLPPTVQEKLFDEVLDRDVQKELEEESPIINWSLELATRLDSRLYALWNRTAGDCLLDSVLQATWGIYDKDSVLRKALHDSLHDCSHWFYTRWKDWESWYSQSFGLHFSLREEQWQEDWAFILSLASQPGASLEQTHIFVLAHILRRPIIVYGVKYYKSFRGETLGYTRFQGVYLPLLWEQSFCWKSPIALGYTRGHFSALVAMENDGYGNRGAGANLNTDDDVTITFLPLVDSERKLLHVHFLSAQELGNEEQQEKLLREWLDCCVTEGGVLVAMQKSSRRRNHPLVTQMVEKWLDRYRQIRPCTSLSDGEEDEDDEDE
Procedure, shortened: as §1

YOD1 = target: T5, YOD1 (UniProt Q5VVQ6)
T5 sequence (whole entry): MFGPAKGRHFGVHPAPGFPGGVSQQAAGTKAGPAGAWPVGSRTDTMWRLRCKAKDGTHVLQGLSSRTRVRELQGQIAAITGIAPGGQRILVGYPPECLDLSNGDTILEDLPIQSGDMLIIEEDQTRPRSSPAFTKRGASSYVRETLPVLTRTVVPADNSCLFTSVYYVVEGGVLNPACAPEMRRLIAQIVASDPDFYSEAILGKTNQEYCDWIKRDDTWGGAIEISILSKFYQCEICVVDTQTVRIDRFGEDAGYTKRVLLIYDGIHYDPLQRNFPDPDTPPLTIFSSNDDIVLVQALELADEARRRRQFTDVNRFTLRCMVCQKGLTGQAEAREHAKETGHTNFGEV
Procedure, shortened: as §1

Measured: log2 ratio of Biotin-Ahx-Ub-VS probe labelling

O=C(CCl)NC(Cn1ccccc1=O)c1ccccc1 (centres undefined)
inactive: USP9X -0.00544 | UniProt O00487 0.0216 | UniProt O00507 0.0241 | UniProt P51784 0.0376 | UniProt Q5T2D3 0.0727 | UniProt Q8TE49 -0.0581 | UniProt Q9P2H5 0.148 | UniProt Q9UGI0 -0.146 | YOD1 0.00589
